Results from the supplement of paper PMC8975748.
Structures can show the parent of a compound that is named as a salt.

What follows are compounds tested on Saccharomyces cerevisiae BY4741 SeMeCo community (assay: z-score of prototroph abundance vs DMSO median; higher = larger share of this subpopulation than in DMSO controls). Settings: 10 µM; 24 h; SM minimal medium; subpopulation (auxotrophy): Prototroph.
Summary of the method: (§1)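 A Saccharomyces cerevisiae BY4741 community carried four plasmids, each restoring one auxotrophy and encoding a distinct fluorescent protein. It was pre-grown overnight to OD600 1.0, diluted to 0.3, and 70 µl was added to 384-well plates acoustically predosed with library drugs (10 µM final), then grown 24 h in minimal SM medium. Cells were paraformaldehyde-fixed and imaged by automated confocal microscopy, with single-auxotroph fluorescent strains setting thresholds and autofluorescence correction. Each subpopulation's abundance was scored as a z-score against the vehicle-well median.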
`CN1CCN(CCCN2c3ccccc3Sc3ccc(C(F)(F)F)cc32)CC1` [Trifluoperazine 2HCl] was tested, and the “z-score of prototroph abundance” value was 0.01. In the case of `C[C@]12CC[C@@H]3c4ccc(OS(=O)(=O)O)cc4CC[C@H]3[C@@H]1CCC2=O` [Estropipate], the “z-score of prototroph abundance” value is reported as 0.59. In the case of `O=C(Cn1ccnc1[N+](=O)[O-])NCc1ccccc1` [Benznidazole], the “z-score of prototroph abundance” value is reported as 0.22. With `CCN(Cc1ccncc1)C(=O)C(CO)c1ccccc1` (centres undefined) [Tropicamide] the “z-score of prototroph abundance” value was -0.08.

These compounds were tested on Saccharomyces cerevisiae BY4741 SeMeCo community (assay: z-score of subpopulation abundance vs DMSO median, subpopulation auxotrophic for M; higher = larger share of this subpopulation than in DMSO controls). Settings: 10 µM; 24 h; SM minimal medium; subpopulation (auxotrophy): M.
Summary of the method: as §1
For `CC(C)Cc1ccc(C(C)C(=O)O)cc1` (centres undefined) [Ibuprofen], the “z-score of subpopulation abundance” value was -0.51. `Fc1ccc(C(c2ccc(F)cc2)N2CCN(C/C=C/c3ccccc3)CC2)cc1` [Flunarizine 2HCl] was tested, and the “z-score of subpopulation abundance” value was -0.21. For `COCCCN1CCC(NC(=O)c2cc(Cl)c(N)c3c2OCC3)CC1` [Prucalopride Succinate], the “z-score of subpopulation abundance” value was 0.77. `CCCCOc1ccc(CC(=O)NO)cc1` [Bufexamac] was tested, and the “z-score of subpopulation abundance” value was -0.94. `O=C(Nc1cc(Cl)cc(Cl)c1O)c1c(O)c(Cl)cc(Cl)c1Cl` [Oxyclozanide] was tested, and the “z-score of subpopulation abundance” value was -2.38. For `CCC(=O)NS(=O)(=O)c1ccc(-c2c(-c3ccccc3)noc2C)cc1` [Parecoxib Sodium], the “z-score of subpopulation abundance” value was 0.75. `CN(CCN1CCC(OC(=O)Nc2ccccc2-c2ccccc2)CC1)C(=O)c1ccc(CN2CCC(C(N)=O)CC2)cc1` [Revefenacin] was tested, and the “z-score of subpopulation abundance” value was 1.54. For `Cc1nnc(NS(=O)(=O)c2ccc(N)cc2)s1` [Sulfamethizole], the “z-score of subpopulation abundance” value was -0.46. `CC1=CC[C@@](O)(C(C)C)CC1` [Terpinen-4-ol] was tested, and the “z-score of subpopulation abundance” value was -1.02. With `Cn1c([N+](=O)[O-])cnc1COC(N)=O` [Ronidazole] the “z-score of subpopulation abundance” value was -0.37. With `COc1ccc(Cl)cc1C(=O)NCCc1ccc(S(=O)(=O)NC(=O)NC2CCCCC2)cc1` [Glyburide (Glibenclamide)] the “z-score of subpopulation abundance” value was -0.21. For `O=C(Nc1c(Cl)cncc1Cl)c1ccc(OC(F)F)c(OCC2CC2)c1` [Roflumilast], the “z-score of subpopulation abundance” value was 0.29. In the case of `CN(C)CCC=C1c2ccccc2C(C)(C)c2ccccc21` [Melitracen hydrochloride], the “z-score of subpopulation abundance” value is reported as -0.28. With `COc1cc(Cc2cnc(N)nc2N)cc(OC)c1OC` [Trimethoprim] the “z-score of subpopulation abundance” value was 0.01. `CC(C)c1c(C(=O)Nc2ccccc2)c(-c2ccccc2)c(-c2ccc(F)cc2)n1CC[C@@H](O)C[C@@H](O)CC(=O)O` [Atorvastatin] was tested, and the “z-score of subpopulation abundance” value was -2.26. For `COCCOC(=O)C1=C(C)NC(C)=C(C(=O)OC(C)C)C1c1cccc([N+](=O)[O-])c1` (centres undefined) [Nimodipine], the “z-score of subpopulation abundance” value was -0.26. In the case of `CCOC(=O)C1=C(C)NC(C)=C(C(=O)OC)C1c1cccc([N+](=O)[O-])c1` (centres undefined) [Nitrendipine], the “z-score of subpopulation abundance” value is reported as -0.21. With `CC(C)n1c(/C=C/C(O)CC(O)CC(=O)O)c(-c2ccc(F)cc2)c2ccccc21` (centres undefined) [Fluvastatin Sodium] the “z-score of subpopulation abundance” value was 6.6. `CCCN[C@H]1CCc2nc(N)sc2C1` [Pramipexole dihydrochloride] was tested, and the “z-score of subpopulation abundance” value was -0.32. For `Cc1cc(C)nc(NS(=O)(=O)c2ccc(N)cc2)n1` [Sulfamethazine], the “z-score of subpopulation abundance” value was 0.92. `CC[C@H](C)C(=O)O[C@H]1C[C@@H](C)C=C2C=C[C@H](C)[C@H](CC[C@@H]3C[C@@H](O)CC(=O)O3)[C@H]21` [Lovastatin] was tested, and the “z-score of subpopulation abundance” value was 0.85. In the case of `CN1[C@@H]2CC[C@H]1C[C@@H](OC(c1ccccc1)c1ccccc1)C2` [Benztropine mesylate], the “z-score of subpopulation abundance” value is reported as -0.66. `NCC[C@H](O)C(=O)N[C@@H]1C[C@H](N)[C@@H](O[C@H]2O[C@H](CN)[C@@H](O)[C@H](O)[C@H]2O)[C@H](O)[C@H]1O[C@H]1O[C@H](CO)[C@@H](O)[C@H](N)[C@H]1O` [Amikacin hydrate] was tested, and the “z-score of subpopulation abundance” value was -0.02. With `CO/N=C(\C(=O)N[C@@H]1C(=O)N2C(C(=O)O)=C(CSc3nc(C)c(CC(=O)O)s3)CS[C@H]12)c1csc(N)n1` [Cefodizime Sodium] the “z-score of subpopulation abundance” value was -0.97. With `COc1ccc2c3c1O[C@H]1C[C@@H](O)C=C[C@@]31CCN(C)C2` [Galanthamine] the “z-score of subpopulation abundance” value was 1.21. With `CC[C@H](C)C(=O)O[C@H]1CCC=C2C=C[C@H](C)[C@H](CC[C@@H]3C[C@@H](O)CC(=O)O3)[C@H]21` [Mevastatin] the “z-score of subpopulation abundance” value was -0.77. With `O=C(Cn1ccnc1[N+](=O)[O-])NCc1ccccc1` [Benznidazole] the “z-score of subpopulation abundance” value was -0.28. `CCN(Cc1ccncc1)C(=O)C(CO)c1ccccc1` (centres undefined) [Tropicamide] was tested, and the “z-score of subpopulation abundance” value was -0.16.

Each compound was assayed on Saccharomyces cerevisiae BY4741 SeMeCo community (assay: z-score of subpopulation abundance vs DMSO median, subpopulation auxotrophic for L; higher = larger share of this subpopulation than in DMSO controls). Settings: 10 µM; 24 h; SM minimal medium; subpopulation (auxotrophy): L.
Summary of the method: as §1
With `CC(C)Cc1ccc(C(C)C(=O)O)cc1` (centres undefined) [Ibuprofen] the “z-score of subpopulation abundance” value was -0.92. For `Fc1ccc(C(c2ccc(F)cc2)N2CCN(C/C=C/c3ccccc3)CC2)cc1` [Flunarizine 2HCl], the “z-score of subpopulation abundance” value was 2.04. In the case of `COCCCN1CCC(NC(=O)c2cc(Cl)c(N)c3c2OCC3)CC1` [Prucalopride Succinate], the “z-score of subpopulation abundance” value is reported as -0.33. `CCCCOc1ccc(CC(=O)NO)cc1` [Bufexamac] was tested, and the “z-score of subpopulation abundance” value was -1.49. With `O=C(Nc1cc(Cl)cc(Cl)c1O)c1c(O)c(Cl)cc(Cl)c1Cl` [Oxyclozanide] the “z-score of subpopulation abundance” value was -0.21. For `CCC(=O)NS(=O)(=O)c1ccc(-c2c(-c3ccccc3)noc2C)cc1` [Parecoxib Sodium], the “z-score of subpopulation abundance” value was 0.68. `CN(CCN1CCC(OC(=O)Nc2ccccc2-c2ccccc2)CC1)C(=O)c1ccc(CN2CCC(C(N)=O)CC2)cc1` [Revefenacin] was tested, and the “z-score of subpopulation abundance” value was -0.42. For `Cc1nnc(NS(=O)(=O)c2ccc(N)cc2)s1` [Sulfamethizole], the “z-score of subpopulation abundance” value was 0.65. In the case of `CC1=CC[C@@](O)(C(C)C)CC1` [Terpinen-4-ol], the “z-score of subpopulation abundance” value is reported as 0.37. `CS(=O)(=O)c1ccc([C@@H](O)[C@@H](CF)NC(=O)C(Cl)Cl)cc1` [Florfenicol] was tested, and the “z-score of subpopulation abundance” value was -0.16. `Cn1c([N+](=O)[O-])cnc1COC(N)=O` [Ronidazole] was tested, and the “z-score of subpopulation abundance” value was -0.01. In the case of `COc1ccc(Cl)cc1C(=O)NCCc1ccc(S(=O)(=O)NC(=O)NC2CCCCC2)cc1` [Glyburide (Glibenclamide)], the “z-score of subpopulation abundance” value is reported as 1.58. For `O=C(Nc1c(Cl)cncc1Cl)c1ccc(OC(F)F)c(OCC2CC2)c1` [Roflumilast], the “z-score of subpopulation abundance” value was -0.2. With `CN(C)[C@@H](CCOc1cccc2ccccc12)c1ccccc1` [Dapoxetine HCl] the “z-score of subpopulation abundance” value was 0.84. `CN(C)CCC=C1c2ccccc2C(C)(C)c2ccccc21` [Melitracen hydrochloride] was tested, and the “z-score of subpopulation abundance” value was -0.61. For `COc1cc(Cc2cnc(N)nc2N)cc(OC)c1OC` [Trimethoprim], the “z-score of subpopulation abundance” value was 0.44. `CC(C)c1c(C(=O)Nc2ccccc2)c(-c2ccccc2)c(-c2ccc(F)cc2)n1CC[C@@H](O)C[C@@H](O)CC(=O)O` [Atorvastatin] was tested, and the “z-score of subpopulation abundance” value was 1.5. With `NNc1nncc2ccccc12` [Hydralazine HCl] the “z-score of subpopulation abundance” value was -0.91. With `COCCOC(=O)C1=C(C)NC(C)=C(C(=O)OC(C)C)C1c1cccc([N+](=O)[O-])c1` (centres undefined) [Nimodipine] the “z-score of subpopulation abundance” value was 0.55. In the case of `CCOC(=O)C1=C(C)NC(C)=C(C(=O)OC)C1c1cccc([N+](=O)[O-])c1` (centres undefined) [Nitrendipine], the “z-score of subpopulation abundance” value is reported as -1.96. `CC(C)n1c(/C=C/C(O)CC(O)CC(=O)O)c(-c2ccc(F)cc2)c2ccccc21` (centres undefined) [Fluvastatin Sodium] was tested, and the “z-score of subpopulation abundance” value was -1.3. With `CCCN[C@H]1CCc2nc(N)sc2C1` [Pramipexole dihydrochloride] the “z-score of subpopulation abundance” value was -0.42. `Cc1cc(C)nc(NS(=O)(=O)c2ccc(N)cc2)n1` [Sulfamethazine] was tested, and the “z-score of subpopulation abundance” value was 0.4. For `CC[C@H](C)C(=O)O[C@H]1C[C@@H](C)C=C2C=C[C@H](C)[C@H](CC[C@@H]3C[C@@H](O)CC(=O)O3)[C@H]21` [Lovastatin], the “z-score of subpopulation abundance” value was -0.96. With `CN1[C@@H]2CC[C@H]1C[C@@H](OC(c1ccccc1)c1ccccc1)C2` [Benztropine mesylate] the “z-score of subpopulation abundance” value was 0.17. In the case of `NCC[C@H](O)C(=O)N[C@@H]1C[C@H](N)[C@@H](O[C@H]2O[C@H](CN)[C@@H](O)[C@H](O)[C@H]2O)[C@H](O)[C@H]1O[C@H]1O[C@H](CO)[C@@H](O)[C@H](N)[C@H]1O` [Amikacin hydrate], the “z-score of subpopulation abundance” value is reported as 1.02. With `CO/N=C(\C(=O)N[C@@H]1C(=O)N2C(C(=O)O)=C(CSc3nc(C)c(CC(=O)O)s3)CS[C@H]12)c1csc(N)n1` [Cefodizime Sodium] the “z-score of subpopulation abundance” value was -0.39. For `COc1ccc2c3c1O[C@H]1C[C@@H](O)C=C[C@@]31CCN(C)C2` [Galanthamine], the “z-score of subpopulation abundance” value was 0.78. In the case of `CC[C@H](C)C(=O)O[C@H]1CCC=C2C=C[C@H](C)[C@H](CC[C@@H]3C[C@@H](O)CC(=O)O3)[C@H]21` [Mevastatin], the “z-score of subpopulation abundance” value is reported as -0.41. `CN1CCN(CCCN2c3ccccc3Sc3ccc(C(F)(F)F)cc32)CC1` [Trifluoperazine 2HCl] was tested, and the “z-score of subpopulation abundance” value was -0.42. For `O=C(Cn1ccnc1[N+](=O)[O-])NCc1ccccc1` [Benznidazole], the “z-score of subpopulation abundance” value was 0.22. In the case of `CCN(Cc1ccncc1)C(=O)C(CO)c1ccccc1` (centres undefined) [Tropicamide], the “z-score of subpopulation abundance” value is reported as 0.34.
